Shown are actives, neighbours in structure and some others; about 11% of the full set was active somewhere.
BAZ2B inh: qHTS Assay for Inhibitors of BAZ2B; 360,000 compounds, 4.4% hits; AlphaScreen BAZ2B-H3K14Ac peptide displacement; Bromodomain adjacent to zinc finger domain protein 2B (Homo sapiens), Q9UIF8; Potency, µM (doses to about 114 µM), inactives show top-dose activity change, negative = inhibition, hits mostly inhibitors; AID 504333, 2011; further: potency means the concentration at half of the fitted maximal effect; on the % scale 0 is the no-effect control and ±100 the full control effect; nearly all actives have a fitted effect of over 60% in size
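Inhibition is scored as reduced AlphaScreen emission. The BAZ2B/b-H3(5-23)K14Ac complex (50 nM each) in PBS pH 7.4, 0.01% Tween-20 meets compound (up to 110 uM) for 30 min at RT before bead addition.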
L3MBTL1 block: qHTS Assay for the Inhibitors of L3MBTL1; AlphaScreen L3MBTL1–H3K9me1 peptide binding; Potency, µM (top dose mostly 57.1 µM), for inactives: at the highest dose activity, negative = inhibition, usual class: inhibitors; 230,000 compounds, 0.66% hits; further: potency means the concentration at half of the fitted maximal effect; on the % scale 0 is the no-effect control and ±100 the full control effect; nearly all actives have a fitted effect of over 60% in size
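Read-out is AlphaScreen signal from streptavidin donor and nickel chelate acceptor beads (10 ug/mL final each) bridging L3MBTL1 (50 nM) and biotinylated K9-monomethylated H3(1-15) peptide (75 nM), after 30 min compound exposure at room temperature.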
G9a inh: qHTS Assay for Inhibitors of Histone Lysine Methyltransferase G9a; G9a H3K9 monomethylation, AlphaScreen, 2 h; Histone-lysine N-methyltransferase EHMT2 (Homo sapiens), Q96KQ7; Potency, µM (series often up to 102 µM), inactives show top-dose activity, negative = inhibition, hits mostly inhibitors; 350,000 compounds, 8.8% hits; further: potency means the concentration at half of the fitted maximal effect; on the % scale 0 is the no-effect control and ±100 the full control effect; nearly all actives have a fitted effect of over 75% in size
Target sequence (Q96KQ7 913-1193 limits assumed): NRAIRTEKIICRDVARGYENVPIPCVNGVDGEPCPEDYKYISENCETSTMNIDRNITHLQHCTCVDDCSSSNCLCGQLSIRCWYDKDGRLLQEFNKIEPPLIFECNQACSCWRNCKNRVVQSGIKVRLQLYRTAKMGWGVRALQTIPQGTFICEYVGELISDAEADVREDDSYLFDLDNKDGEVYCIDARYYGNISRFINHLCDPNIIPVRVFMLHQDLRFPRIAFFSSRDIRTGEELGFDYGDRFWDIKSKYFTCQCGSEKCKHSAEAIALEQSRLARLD
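Step 1: enzyme (final 20 nM) with compound, 15 min RT. Step 2: substrate peptide 500 nM and SAM 20 uM, 2 h RT. Step 3: anti-H3K9me1 antibody and AlphaScreen beads, 10 min, then plate read.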
PI5P4Ka inh: qHTS for Inhibitors of phosphatidylinositol 5-phosphate 4-kinase (PI5P4K); max response, %; PI5P4Kalpha enzyme, ADP-Glo luminescence, 60 min; stronger effect = lower value; 330,000 compounds, 1.2% hits; Phosphatidylinositol 5-phosphate 4-kinase type-2 alpha (Homo sapiens), P48426; AID 652105, 2013; active means max response of -50% or lower; inconclusive means between -30% and -50%; inactive means -30% or higher; further: value at the top dose of about 77 µM; on the % scale 0 is the no-effect control and ±100 the full control effect
Target sequence (P48426 whole entry, looked up): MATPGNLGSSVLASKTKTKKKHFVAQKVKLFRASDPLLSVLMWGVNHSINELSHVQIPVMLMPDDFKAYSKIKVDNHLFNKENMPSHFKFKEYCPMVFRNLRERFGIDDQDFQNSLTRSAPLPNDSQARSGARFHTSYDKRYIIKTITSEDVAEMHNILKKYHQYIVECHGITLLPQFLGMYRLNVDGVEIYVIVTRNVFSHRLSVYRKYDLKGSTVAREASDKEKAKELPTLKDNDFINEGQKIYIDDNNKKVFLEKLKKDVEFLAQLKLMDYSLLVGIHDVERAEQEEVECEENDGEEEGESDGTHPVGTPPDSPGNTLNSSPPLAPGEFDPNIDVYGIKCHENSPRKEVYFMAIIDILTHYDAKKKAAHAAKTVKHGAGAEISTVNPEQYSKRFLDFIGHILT
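Reactions run in 0.038 M HEPES pH 7.4, 0.28 mM EGTA, 0.1% CHAPS and 5% DMSO, with PI5P4Kalpha, substrate, compound and 5 microM ATP final, one hour at room temperature. Readout is ADP-Glo luminescence.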
HP1b binding inh: HTS for Inhibitors of HP1-beta Chromodomain Interactions with Methylated Histone Tails | Chromobox protein homolog 1 (Homo sapiens), P83916 | AlphaScreen HP1-beta / biotin-H3K9me3 peptide binding | Potency, µM (series often up to 114 µM), without a hit: at the top dose activity change, negative = inhibition, usual class: inhibitors | 390,000 compounds, 0.56% hits; further: potency means the concentration at half of the fitted maximal effect; nearly all actives have a fitted effect of over 70% in size
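AlphaScreen: HP1-beta (50 nM) preformed 30 min with biotin-H3(1-18)K9me3 peptide (50 nM) in PBS pH 7.4, 0.01% Tween-20. Compound added for 30 min at RT, then streptavidin donor/nickel chelate acceptor beads (10 ug/mL) for 30 min.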
JMJD2A Tudor: qHTS Assay for Inhibitors of JMJD2A-Tudor Domain; AlphaScreen JMJD2A-Tudor / H3K4me3 peptide binding; Potency, µM (series often up to 114 µM), for the others: at the top dose activity change, negative = inhibition, hits mostly inhibitors; 390,000 compounds, 4.4% hits; AID 504339, 2011; further: potency means the concentration at half of the fitted maximal effect; on the % scale 0 is the no-effect control and ±100 the full control effect; nearly all actives have a fitted effect of over 50% in size
* hit, by the source's call; ? = inconclusive; . = not tested or not shown; ! = not confirmed by another sample; [ ] = remark or other dose. Unless noted, the call rests on the fitted dose curve; in most records, active means well fitted inhibition curve with a large enough effect; inconclusive means small, poorly fitted or top-dose-only effect; inactive means no such curve, though single readings can be large or run the other way.

SMILES	BAZ2B inh	L3MBTL1 block	G9a inh	PI5P4Ka inh	HP1b binding inh	JMJD2A Tudor
N#C/C(=C\c1cccc([N+](=O)[O-])c1)C(=O)NCc1ccc(Cl)cc1	?	-5%	50µM*	?	1%	?
Cc1nc([N+](=O)[O-])c(SCC(O)CCl)n1Cc1ccc(Cl)cc1 (stereo not given)	-36%	-3%	28µM*	9	24%	-20%[11.4 µM]
CCc1c2c(nc3ccc4c(c13)OCCO4)-c1nc3ccccc3c(=O)n1C2	.	.	.	.	10%	-13%
Cc1ccc([N+](=O)[O-])cc1NC(=O)CNC1CCCCC1	16%	10%	.	-1	35%	10%[57.1 µM]
COc1cccc2oc(-c3ccco3)cc(=O)c12	-2%	-15%	5.6µM*	-1	41%	-8%
Cc1csc(NC(=O)CSc2nc3ccccc3c3c2CCCC3)n1	-11%	-6%	28µM*	6	-9%	-31%
COc1ccccc1CNC(=O)CN1C(=O)CSc2c1c(C)nn2-c1ccccc1	-2%	.	1%[59 µM]	.	25%	-8%
CCS(=O)(=O)N1CCN(Cc2c[nH]c3ccccc23)CC1	56µM*	11%	14µM*	-6	?	1.1µM*
COc1cc(OC)c(NC2=C(c3ccc(C(F)(F)F)cc3)C(=O)c3ccccc32)cc1Cl	?	.	?	.	?	20µM*
CN1C(=O)/C(=C/C=C2\SCCN2C)SC1=S	-10%	-7%	8.9µM*	.	.	.
Cc1cc(C)c(S(=O)(=O)Nc2nnc(C)s2)c(C)c1	-28%	5%	-11%[59 µM]	?	22%	?
Cc1ccc(NC(=O)[C@H](CC(C)C)NC(=O)[C@@H]2Cc3ccccc3CN2)cc1	?	.	32µM*	5	15%	-24%
CCn1cc(CCC(=O)O)c(C)n1	5%	29%	45µM*	0	20%	-15%
Cc1nc2nc(SCC(=O)NCCCN3CCCCC3)nn2c(C)c1Cc1ccccc1	-13%	.	7%	4	8%	6%
O=Nc1c(O)ccc2cc(S(=O)(=O)O)ccc12	.	.	.	-18	9%	2.8µM*
CCOC(=O)c1c(C)n(S(=O)(=O)c2ccc(C)cc2)c2ccc(NS(=O)(=O)c3ccc(C)cc3)cc12	-14%	.	7%[59 µM]	.	18%	-18%
CCc1cccc(NC(=O)CCc2nc3cccnc3n2Cc2ccc(OC)cc2)c1	-5%	.	-36%[59 µM]	.	8%	-19%
CN1CCN(c2ncc3nc(-c4ccccc4)c(=O)n(Cc4ccc(F)cc4)c3n2)CC1	.	.	3%[12.7 µM]	.	.	.
Cc1cc(C)c2c(CC(=O)Nc3nnc(C(C)C)s3)coc2c1	-20%	.	3%[59 µM]	.	7%	-17%
CNS(=O)(=O)c1cc(C(=O)O)ccc1OC	-17%	4%	8%	-25	12%	13µM*
Nc1ccc(-n2cnc3cc([N+](=O)[O-])ccc32)cc1	-6%	2%	5%[12.7 µM]	4	4%	-7%
COc1ccc(C2CC(=O)c3sc(NC(C)=O)nc3C2)cc1 (stereo not given)	-5%	-1%	40µM*	-18	-10%	-21%
O=C(Nc1ccccc1Sc1ccccc1)c1cnn2c1NC(=C1CC1)C=C2C(F)(F)F	.	.	.	.	10%	.
CCc1ccc(NC(=O)CCNS(=O)(=O)c2ccc3c(c2)CCCC(=O)N3)cc1	11%[57.1 µM]	.	2%[59 µM]	.	37%	-19%
CC(C)S(=O)(=O)C1=NSC2=NC(=O)/C(=C\c3ccc(-c4ccccc4)o3)C(=N)N21	?	9%	?	-102*	1%	-26%
SMILES	BAZ2B inh	L3MBTL1 block	G9a inh	PI5P4Ka inh	HP1b binding inh	JMJD2A Tudor
CCOC(=O)C1CCCCN1Cc1cccc(C(F)(F)F)c1 (stereo not given)	?	.	?	.	39%	?
Cc1ccc(N(CC(=O)NCCSc2ccccc2)S(=O)(=O)c2ccc(F)cc2)cc1	1%	.	-44%[59 µM]	.	62%	-17%
c1cncc(-c2nn3c(Cn4nnc5ccccc54)nnc3s2)c1	14%	29%	13%[2.33 µM]	.	-22%	-9%
COc1ccc(NC(=O)N2CCC(CN3CCCC3)CC2)c(OC)c1	1%	.	-6%[59 µM]	.	18%	2%
CCOC(=O)c1ccc(NC2SC(=O)N(Cc3cccc(C(=O)O)c3)C2=O)cc1 (stereo not given)	-5%	.	2.8µM*	.	41%	-21%
COC1=C/C(=C/c2c(O)c(C#N)c3ccccn23)C=CC1=O	50µM*	-23%	?	-18	?	22µM*
CC(OC(=O)CCN1C(=O)c2cccc([N+](=O)[O-])c2C1=O)C(=O)Nc1cc(Cl)cc(Cl)c1 (stereo not given)	-34%	-2%	25µM*	-3	4%	-23%
Nc1c2c(nc3ccccc13)N(c1ccccc1)CC2	0%	-5%	?	7	?	35µM*
Cc1cc(C)cc(NC(=O)C2CCC(CNC(=O)[C@@H]3Cc4ccccc4CN3)CC2)c1 (stereo not given in full)	-16%[57.1 µM]	.	-4%	1	19%[57 µM]	-3%
Fc1ccccc1C1c2[nH]c3ccccc3c2CCN1CCCn1cccn1 (stereo not given)	-38%	?	40µM*	1	5%	?
O=C(CN1C(=O)COc2ccc(S(=O)(=O)N3CCCCC3)cc21)NCCc1ccc(Cl)cc1	?	.	-3%[59 µM]	.	18%	-20%
C=CCc1c(C)nc(C)nc1N/N=C/c1ccccc1O	50µM*	?	-12%[12.7 µM]	-3	14%	?
COc1ccc(N2CCN(c3nc(Nc4ccc(C)c(F)c4)nc(N4CCCC4)n3)CC2)cc1	7.9µM*	-10%	7.1µM*	1	?	?
COc1ccc(-n2ncc3c2CC(C)(C)CC3NC(=O)c2ccoc2C)cc1 (stereo not given)	?	.	6%	-3	8%	-7%
COc1ccc2[nH]c3c(=O)n(CCCCC(=O)N4CCC(C(N)=O)CC4)c(=S)[nH]c3c2c1	-9%	2%	?	.	26%	3.5µM*
Cc1cccc(C)c1OCC(=O)NNC(=S)NC(=O)C1CC1	-2%	.	20µM*	-1	50%	-13%
CCCCC(=O)NC(=S)NNC(=O)CC#N	-12%	.	?	.	-23%	18µM*
CCCn1cc(S(=O)(=O)c2ccc(OC)cc2)c(=O)c2cc(F)c(N3CCCCCC3)cc21	2%	.	8%[59 µM]	.	28%	-15%
COc1cccc(N2CCN(C(=O)CCc3c(C)nc4c(c3C)c(=O)n(C)c(=O)n4C)CC2)c1	-5%	.	-42%[59 µM]	.	49%	-8%
S=C1NC2(CCS1)Oc1ccccc1C1CC(c3ccccc3)=NN12 (stereo not given)	?	.	50µM*	.	.	.

Screening data (PubChem BioAssay)
